Assay results: PubChem BioAssay (EPA / NIEHS)
Activity calls are given as the source filed them. How the source made its calls: active means hit-call score of the fitted dose curve at least 0.9, where 1 is the maximum; inactive means score below 0.9.

Assay: ATG_FoxO_CIS: Attagene CIS-FACTORIAL HepG2 Assay for human Forkhead box O (FoxO) (AID 2282943)
Details: HepG2 Attagene cis-reporter, FoxO element, mRNA; actives raise or lower the signal
How it was run: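 HepG2, transient MRTU transfection (cis element, endogenous TFs). Dose 24 h. TriZol RNA → oligo(dT) RT → PCR → 6-FAM primer extension → HpaI cut → CE. Gain/loss vs DMSO.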

outcome, inactive:
C=CC(C)(C)C
CCCCCCCCCCCCCOP(=O)(O)O
CC(C)=CCC[C@H](C)CCO
NC(=O)OCC(COC(N)=O)c1ccccc1
CCCCC(CC)COCC1CO1 (stereo not given)
CC(=O)OCC(=O)[C@@]12N=C(C)O[C@@H]1C[C@H]1[C@@H]3CCC4=CC(=O)C=C[C@]4(C)[C@H]3[C@@H](O)C[C@@]12C
CC=CC(=O)N(CC)c1ccccc1C
CN1C(=O)N(C)C(O)C1O (stereo not given)
COc1ccc2nc(N)sc2c1
CCOCC(=O)O
Nc1ncn([C@@H]2O[C@H](CO)[C@@H](O)[C@H]2O)c(=O)n1
OC1CCCC1
O=c1c2ccccc2oc2ccccc12
Cc1ccc(C(C)c2ccc(C)c(C)c2)cc1C
CC(C)CCCC(C)CC=O (stereo not given)
CC(=O)NS(=O)(=O)c1ccc(N)cc1
CCCCCCCC/C=C\CCCCCCCC(=O)OCCO
O=C1c2ccccc2C(=O)C1c1nc2ccccc2c(Br)c1O
C[C@]12CCC(=O)C=C1CC[C@@H]1[C@@H]2C(=O)C[C@@]2(C)[C@H]1CC[C@]2(O)C(=O)CO
CCN(CC#N)c1cccc(C)c1
CC1(C)S[C@@H]2[C@H](NC(=O)COc3ccccc3)C(=O)N2[C@H]1C(=O)O
COc1c2ccoc2cc2oc(=O)ccc12
O=c1[nH]nc(-c2ccc([N+](=O)[O-])o2)o1
C=C[Si](OC(C)=O)(OC(C)=O)OC(C)=O
COc1cc(NC(=O)CC(C)=O)c(OC)cc1Cl
O=C(O)CCCC[C@@H]1SC[C@@H]2NC(=O)N[C@@H]21
CCCNC(=O)NS(=O)(=O)c1ccc(Cl)cc1
C=C(C)C(=O)OCCOc1ccccc1
CC(C)(C)C(=O)CCc1ccc(Cl)cc1
COC(=O)/C=C\C(=O)O
[Cl][Nd]([Cl])[Cl]
NCCCN1CCN(CCCN)CC1
CCCCC(CC)COC(=O)c1ccccc1O (stereo not given)
COc1ccc(C(Cl)=C(c2ccc(OC)cc2)c2ccc(OC)cc2)cc1
CCCOC(=O)CCCCC(=O)OCCC
CCOC(=O)N1CCC(=C2c3ccc(Cl)cc3CCc3cccnc32)CC1
c1ccc(-c2ccccn2)nc1
CNC(=S)N(C)C
C[C@]12C=CC(=O)C=C1CC[C@@H]1[C@@H]2[C@@H](O)C[C@@]2(C)[C@H]1CC[C@]2(O)C(=O)CO
Cc1ccc(C(C)(C)C)cc1
